Experimental data taken from the supplement of paper PMC11001985.
A number with no mark means an inactive call.

Each compound was assayed against TTYH3 (lysine site: K340) (UniProt Q9C0H2) (assay: lysine labeling ratio R10:1 (500 µM / 50 µM probe), SILAC-ABPP in living cells; higher = lower intrinsic lysine reactivity toward the probe, active = 2 or less). Conditions: HeLa; probe concentrations 500 vs 50 µM.
TTYH3 (lysine site: K340), sequence (Q9C0H2 whole entry): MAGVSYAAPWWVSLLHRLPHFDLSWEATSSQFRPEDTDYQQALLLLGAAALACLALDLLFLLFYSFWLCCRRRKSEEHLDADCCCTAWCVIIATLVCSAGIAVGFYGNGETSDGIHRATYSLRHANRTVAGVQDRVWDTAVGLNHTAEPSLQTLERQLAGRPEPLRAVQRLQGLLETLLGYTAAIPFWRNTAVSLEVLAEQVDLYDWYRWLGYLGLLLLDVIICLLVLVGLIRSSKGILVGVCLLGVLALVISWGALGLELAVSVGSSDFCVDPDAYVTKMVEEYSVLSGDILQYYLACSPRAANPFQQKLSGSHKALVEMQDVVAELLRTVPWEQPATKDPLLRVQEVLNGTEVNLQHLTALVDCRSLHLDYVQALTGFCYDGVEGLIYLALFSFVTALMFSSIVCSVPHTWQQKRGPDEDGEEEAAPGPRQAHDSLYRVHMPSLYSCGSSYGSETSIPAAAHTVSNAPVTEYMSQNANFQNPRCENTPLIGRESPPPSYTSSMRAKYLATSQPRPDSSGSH
Protocol: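 Living HeLa cells (SILAC light/heavy) in PBS at room temperature were labeled with 50 µM versus 500 µM of the lysine-reactive, reductant-cleavable probe OPA-S-S-alkyne (SILAC labeling time not stated). Probe-modified peptides were CuAAC-biotinylated, captured on neutravidin and eluted with DTT/IAA, then quantified by LC-MS/MS. R = median peptide ratio per lysine (500/50 µM), combined over 3 forward and 3 reverse SILAC replicates. Ratios are capped at 20; R < 2 = hyper-reactive.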
In the case of `C#CCNC(=O)CCSSCCC(=O)NCCc1ccc(C=O)c(C=O)c1`, the “lysine labeling ratio R10:1” value is reported as 2.27.
